SENP7 inh: SENP7 protease inhibitors, primary screen, biochemical, luminescence, uHTS | Sentrin-specific protease 7 (Homo sapiens), Q9BQF6 | recombinant SENP7, Z-RLRGG-aminoluciferin luminescence, 40 min | inhibition, % at 5 µM | 330,000 tested, 1.5% active;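 active means inhibition above about 50% at the single test dose, limit read from the data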;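 further: plate controls were DMSO with enzyme for no effect and no enzyme buffer wells for full effect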
SENP6 inh: SENP6 protease inhibitors, primary screen, biochemical, luminescence, uHTS; Recombinant SENP6 catalytic domain, aminoluciferin luminescence; Sentrin-specific protease 6 (Homo sapiens), Q9GZR1; 330,000 tested, 1.8% active; inhibition, % at 10 µM; AID 2599, 2010;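 active means inhibition above about 50% at the single tested dose, limit read from the data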;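 further: plate controls were DMSO wells with enzyme for no effect and DMSO wells lacking enzyme for full effect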
SENP8 block-1: SENP8 protease inhibitors, primary screen, biochemical, luminescence. 330,000 tested, 1.2% active. inhibition, % at 10 µM. purified SENP8, Z-RLRGG-aminoluciferin cleavage; in the data active means inhibition above about 50%
HSP90 refold inh: HSP90 inhibitors, primary screen, cell lysate, luminescence | Rabbit reticulocyte lysate, luciferase refolding luminescence, 3 h | inhibition, % at 5.6 µM | 290,000 tested, 0.91% active;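 active means inhibition above the screen-wide mean plus 3 SD, computed separately per campaign, cut at about 16% in these data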;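 further: 0% = DMSO wells and 100% = 60 µM geldanamycin wells; inhibitors lower the luminescence because luciferase stays unfolded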
SENP8 block-2: human SENP8 protease inhibitors, primary screen, biochemical, fluorescence, Nedd8 protein substrate, uHTS; Sentrin-specific protease 8 (Homo sapiens), Q96LD8; recombinant SENP8; inhibition, % at 20 µM; 360,000 tested, 0.64% active; in the data active means inhibition mostly above about 40%, no sharp cut-off; inactive means mostly below about 27%
HSP90 confirm: HSP90 inhibitors, confirmation, cell lysate, luminescence; shares compounds with HSP90 refold inh; rabbit reticulocyte lysate, luciferase refolding luminescence, 3 h; inhibition, % at 5.9 µM; 2,300 tested, 64% active; AID 1846, 2009; in the data active means inhibition above about 18%;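 further: 0% = vehicle wells and 100% = reference inhibitor wells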
FLuc counter: firefly luciferase inhibitors, HSP90 counter-screen, confirmation, artefact control for HSP90 inhibitor project, biochemical, luminescence, triplicate. shares compounds with HSP90 refold inh. inhibition, % at 5.9 µM. 2,300 tested, 48% active. purified native firefly luciferase;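 active means inhibition above the mean inhibition of all tested sample wells plus 3 SD, cut at about 10% in these data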;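 further: 0% = DMSO with luciferase and 100% = wells lacking luciferase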
Target sequence (P08659 whole entry, looked up): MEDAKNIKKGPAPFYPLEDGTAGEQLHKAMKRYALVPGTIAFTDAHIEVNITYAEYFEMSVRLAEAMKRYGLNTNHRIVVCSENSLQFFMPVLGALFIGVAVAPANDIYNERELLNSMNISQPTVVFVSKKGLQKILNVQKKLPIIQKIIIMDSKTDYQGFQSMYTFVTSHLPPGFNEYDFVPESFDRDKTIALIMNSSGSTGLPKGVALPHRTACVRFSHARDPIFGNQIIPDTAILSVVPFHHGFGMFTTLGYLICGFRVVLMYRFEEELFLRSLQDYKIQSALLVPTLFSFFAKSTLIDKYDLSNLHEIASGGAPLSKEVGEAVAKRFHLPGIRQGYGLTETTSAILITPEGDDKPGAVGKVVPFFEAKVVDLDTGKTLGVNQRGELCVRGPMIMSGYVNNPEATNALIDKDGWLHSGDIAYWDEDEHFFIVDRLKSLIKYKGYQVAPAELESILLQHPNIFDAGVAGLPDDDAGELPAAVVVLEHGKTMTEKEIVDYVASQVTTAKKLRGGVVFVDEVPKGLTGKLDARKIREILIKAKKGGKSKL
Numbers without * were called inactive; · = no result shown. Most compounds without a hit are left out; they make up all but 2.8% or so of the library.

SMILES | SENP7 inh | SENP6 inh | SENP8 block-1 | HSP90 refold inh | SENP8 block-2 | HSP90 confirm | FLuc counter
CCc1ccc2nc(N(CCN(C)C)C(=O)c3ccc4ncsc4c3)sc2c1 | 0 | 7 | 5 | 28* | -28 | 23* | 19*
CCOC(=O)C1CCCN(C(=O)c2sc3nc(-c4ccc(OC)cc4)cn3c2C)C1 (stereo unspecified) | 0 | 6 | -7 | 46* | -16 | 45* | -7
N/C(=N\OC(=O)COc1ccc2ccccc2c1)c1ccncc1 | -4 | -25 | -13 | 3 | -4 | · | ·
O=C(Nc1ccc(-c2noc(-c3ccccc3F)n2)cc1)c1cccs1 | 6 | 2 | -5 | -5 | -139 | · | ·
COC(=O)c1sc(NC(=O)c2ccco2)nc1C | 28 | 39 | 22 | -3 | -28 | · | ·
CC1CCN(c2c([N+](=O)[O-])nn(-c3ccc4c(c3)OCCO4)[n+]2[O-])CC1 | 5 | -4 | -7 | 17* | 25 | 14 | -5
CCn1c(COc2ccc(Cl)c(C)c2)nnc1SCC(=O)N1CCCC1 | 6 | 3 | 0 | 5 | 16 | · | ·
CCN(CC)C(=O)Oc1ccc2ccccc2c1Cl | -4 | -19 | -12 | -4 | 5 | · | ·
Cc1ccccc1C(=O)N1CCC(C(=O)NC2CCCCCC2)CC1 | 5 | 5 | -4 | 20* | 2 | -2 | -9
Cc1ccc(C(=O)OCC(=O)c2cc(C)n(CC3CCCO3)c2C)cc1 (stereo unspecified) | 11 | -27 | 10 | 32* | 14 | 35* | 32*
COc1ccccc1N1CCN(/N=C/c2ccc(C(=O)O)cc2)CC1 | 19 | 28 | 13 | 46* | 3 | 60* | 39*
Cc1ccc(-n2[nH]c(=O)c(-c3ccccn3)c2C)cc1 | 42 | 48 | 23 | 70* | 9 | 81* | 76*
Cc1cc[n+](-c2[nH]c(=O)sc2/C=N/N=C(\[O-])c2ccccc2)cc1C | · | · | · | 18* | 7 | -6 | -14
Cc1nnc(N/N=C/c2ccccc2O)n1N | 6 | 1 | -7 | 58* | 32 | -4 | -18
Cn1ccnc1SCc1cn2cc(Br)ccc2n1 | 6 | 1 | -8 | 18* | 13 | 40* | 34*
COC(=O)c1ccc(Nc2nc3ccc(C)cc3n3cnnc23)cc1 | -4 | -14 | -2 | 38* | -284 | 42* | 10*
Cc1nc2ccc3nc(NC(=O)c4ccc5c(c4)OCCO5)sc3c2s1 | 5 | -40 | 11 | 6 | -269 | · | ·
O=C(O)c1ccc(Oc2c(C(F)(F)F)oc3cc(O)ccc3c2=O)cc1 | -1 | -13 | -6 | 31* | -14 | 1 | -3
CCN(CC)CCOC(=O)c1ccc(NC(=O)CCCN2C(=O)S/C(=C/c3ccc(OC)cc3)C2=S)cc1 | 1 | 9 | -9 | 34* | 21 | 30* | -26
O=C(C=Cc1ccccc1)Nc1ccccc1 | · | · | · | · | -1 | · | ·
Cc1oc(-c2ccc3c(c2)OCCO3)cc1C(=O)NC(CCC(=O)O)C(=O)O (stereo unspecified) | 2 | -7 | 3 | 64* | 7 | 77* | 33*
COc1ccc(CNc2ccc(N3CCN(C(C)=O)CC3)cc2)cc1OC | · | · | · | · | -34 | · | ·
Cc1ccc(-n2[nH]c(=O)c3cccnc32)cc1 | -3 | -10 | -5 | -4 | 16 | · | ·
Cc1cc(C(=O)CN2CCC(C)CC2)c(C)n1-c1ccccc1F | -4 | 5 | -7 | 53* | 29 | 58* | 28*
Cc1ccc(-c2cn3cccc(C)c3n2)cc1 | · | · | · | 18* | -207 | 29* | 28*
SMILES | SENP7 inh | SENP6 inh | SENP8 block-1 | HSP90 refold inh | SENP8 block-2 | HSP90 confirm | FLuc counter
CCCCc1nnc(NC(=O)CSc2nc(=O)cc(N)n2-c2cccc(C)c2)s1 | -12 | -18 | -10 | 33* | 2 | -10 | -12
Cc1cc(=O)n2[nH]c(-c3ccccc3)cc2n1 | 6 | 12 | -12 | 2 | -74 | · | ·
CC(C)CC(=O)N1CC(=O)Nc2ccc(F)cc2C1c1ccccc1 (stereo unspecified) | 6 | -9 | 1 | 39* | 17 | -6 | -10
CCCNC(=O)Nc1cccc(C(=O)OC)c1 | -1 | -10 | -4 | 0 | 14 | · | ·
COc1cc(C2NC(=O)NC(c3ccccc3)=C2C(C)=O)c(Br)c(Br)c1O (stereo unspecified) | -8 | 4 | -7 | 18* | 16 | 0 | -2
O=C(O)c1ccc(COc2ccc3c(c2)CCC3)cc1 | 51* | 95* | 84* | 49* | 10 | 63* | 17*
CCCc1nc2c(=O)n(C)c(=O)nc-2n(C)n1 | · | · | · | 75* | 120* | 83* | 85*
COc1cc(OC)cc(-c2nc(-c3ccccc3)no2)c1 | 28 | 48 | -4 | -1 | -10 | · | ·
Cc1cccc(-n2ncc3c(N4CCCc5ccccc54)ncnc32)c1 | -4 | -1 | -4 | 3 | -41 | · | ·
CC(C)C(=O)Nc1ccc(NC(=O)c2ccccn2)cn1 | 35 | 43 | 3 | 37* | 16 | 37* | 27*
Cc1ccc(-c2cc(C(=O)n3cnc4ccccc43)c3ccccc3n2)cc1C | -8 | 16 | -3 | 4 | -278 | · | ·
Cc1ccc(Nc2nc(-c3sc(NC(=O)c4cccc(Cl)c4)nc3C)cs2)cc1 | 8 | 44 | 29 | 70* | · | 46* | -14
Cc1cc(-n2c(C)cc(C(=O)CSc3nnnn3-c3ccc(Cl)cc3)c2C)no1 | 11 | -16 | 4 | 3 | 4 | · | ·
Cc1ccc(CCNC(=O)c2cc(S(=O)(=O)N3CCCCC3)c[nH]2)cc1 | -6 | -20 | -3 | 5 | 9 | · | ·
CC(=O)Oc1ccc2occ(C(=O)c3cccs3)c2c1 | 5 | 23 | 8 | -1 | 22 | · | ·
O=C(NCc1ccncc1)c1ccc(S(=O)(=O)Nc2ccccc2)cc1 | -3 | -4 | 7 | · | 3 | · | ·
CCOC(=O)c1csc(NC(=O)c2ccc(OCC)cc2)n1 | 3 | -3 | 1 | 42* | 10 | 75* | -14
O=C(Nc1ccccc1O)c1cc2cc(Br)ccc2oc1=O | 21 | -21 | -5 | 17* | 3 | -4 | -16

High-throughput results: PubChem BioAssay, several laboratories
